From PubChem BioAssay
Shown are actives, neighbours in structure and some others; about 9.4% of the full set was active somewhere.
SMN2 splice up: qHTS Assay for Enhancers of SMN2 Splice Variant Expression. AID 1458, 2008. Potency, µM (titrated, usually from 46.1 µM), usual class: activators. HEK293 SMN2-luciferase splicing reporter, luminescence, 30-36 h. 2.8% of 210,000 active; also: nearly all actives have a fitted effect of over 55% in size
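HEK293 cells carry an SMN2 […]–luciferase reporter in which exon 7 inclusion puts luciferase in frame. Cells were plated 10-12 h before compound addition, then incubated 30-36 h at 37C. ONE-Glo luminescence was read; sodium butyrate at 4.5 mM final served as control.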
Rab9 prom act: qHTS Assay for Rab9 Promoter Activators | Huh7 Rab9 promoter-luciferase reporter, luminescence, 24 h | Potency, µM (series often up to 9.22 µM), actives largely listed as activators | 2.8% of 320,000 active | AID 485297, 2010; also: nearly all actives have a fitted effect of over 60% in size
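Using Huh7 cells stably transfected with Rab9 promoter–luciferase, compounds were incubated 24 h at 37 °C, 5% CO2; luciferase luminescence was read 10 min after reagent addition.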
ELG1 repair inh: qHTS screen for small molecules that inhibit ELG1-dependent DNA repair in human embryonic kidney (HEK293T) cells expressing luciferase-tagged ELG1; HEK293T ELG1-luciferase reporter, luminescence, 16 h; DNA damage induced by 5-fluorouridine; Potency, µM (top dose mostly 46.1 µM), most hits filed as inhibitors; 2.3% of 330,000 active; also: nearly all actives have a fitted effect of over 55% in size
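HEK293T cells expressing luciferase-tagged ELG1 (2,000/well) received 5-Fluorouridine plus compound or DMSO for 16 hr at 37 °C. Luciferase was read by ONE-Glo luminescence after 30 min at room temperature.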
FLuc modulator: qHTS profiling assay for firefly luciferase inhibitor/activator using purifed enzyme and Km concentrations of substrates (counterscreen for miR-21 project) | Luciferin 4-monooxygenase (Photinus pyralis), P08659 | purified FLuc, Km substrates, luminescence inhibition | Potency, µM (top dose mostly 57.5 µM), most hits filed as inhibitors | 6.9% of 360,000 active; also: nearly all actives have a fitted effect of over 55% in size
Target sequence (P08659 whole entry, looked up): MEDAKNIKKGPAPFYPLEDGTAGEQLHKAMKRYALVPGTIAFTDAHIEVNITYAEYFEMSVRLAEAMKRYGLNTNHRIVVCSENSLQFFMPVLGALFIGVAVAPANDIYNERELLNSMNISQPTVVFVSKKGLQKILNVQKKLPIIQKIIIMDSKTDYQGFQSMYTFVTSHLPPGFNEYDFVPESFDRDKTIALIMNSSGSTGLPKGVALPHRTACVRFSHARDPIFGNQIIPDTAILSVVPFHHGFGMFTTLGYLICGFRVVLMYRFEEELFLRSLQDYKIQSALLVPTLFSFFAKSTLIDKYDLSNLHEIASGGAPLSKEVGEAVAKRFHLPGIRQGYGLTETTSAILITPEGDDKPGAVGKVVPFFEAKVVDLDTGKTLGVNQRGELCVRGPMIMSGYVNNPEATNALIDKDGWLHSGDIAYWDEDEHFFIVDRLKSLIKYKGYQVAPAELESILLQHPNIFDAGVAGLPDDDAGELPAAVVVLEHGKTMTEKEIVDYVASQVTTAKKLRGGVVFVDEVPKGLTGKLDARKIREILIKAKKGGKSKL
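Purified P. pyralis luciferase, 10 nM final, with Km-level 10 uM D-luciferin and 10 uM ATP in 50 mM Tris acetate pH 7.5, 10 mM Mg acetate, 0.01% Tween-20, 0.05% BSA; 6-point qHTS titration about 60 µM downward; luminescence read.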
NPC1 prom act: qHTS Assay for NPC1 Promoter Activators. Potency, µM (series often up to 9.22 µM), most hits filed as activators. Huh7 NPC1 promoter luciferase reporter, 24 h. 2.4% of 320,000 active; also: nearly all actives have a fitted effect of over 60% in size
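Stable NPC1-promoter luciferase Huh7 line; cpd (DMSO) 24 h, 37 °C, 5% CO2; Amplite luciferase reagent 10 min RT; luminescence readout. qHTS format.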
ELG1 genotox: qHTS screen for small molecules that induce genotoxicity in human embryonic kidney (HEK293T) cells expressing luciferase-tagged ELG1. Potency, µM (doses to about 46 µM), actives largely listed as activators. HEK293T ELG1-luciferase reporter, luminescence, 16 h. 1.3% of 330,000 active; also: nearly all actives have a fitted effect of over 60% in size
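Genotoxicity was scored as increased ELG1-luciferase reporter signal, measured by ONE-Glo luminescence (30 min, room temperature). Compound or vehicle exposure of the HEK293T reporter cells lasted 16 hr at 37°C.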
Numbers stand for hits; 0 = inactive; ? = inconclusive; - = no result given; [ ] = dose if it differs, or a comment. Calls follow the shape of the dose curve; as a rule, active = well fitted curve in the direction sought with a large enough effect; inconclusive = small, poorly fitted or top-dose-only effect, or another doubt; inactive = no such curve, though single readings can be large; an effect the other way counts as inactive or inconclusive.

SMILES | SMN2 splice up | Rab9 prom act | ELG1 repair inh | FLuc modulator | NPC1 prom act | ELG1 genotox
O=C(Cn1ncc2c3ccccc3n(Cc3cccc(Cl)c3)c2c1=O)N1CCCCCC1 | 0 | - | - | 0 | - | -
CCO[C@H]1OC(C(=O)N2CCN(Cc3ccc4c(c3)OCO4)CC2)=C[C@@H](c2cn(C(C)=O)c3ccccc23)[C@@H]1CCCO | - | 0 | 10µM | 0 | 0 | 0
COC(=O)c1sccc1NC(=O)Nc1cc(C)cc(C)c1 | - | 0 | ? | 7.6µM | 0 | ?
COc1ccc(-n2c(C)cc(C(=O)CCl)c2C)cc1 | 0 | 0 | 0 | 0 | 0 | ?
O=C(Nc1nc2ccccc2n1CCN1CCOCC1)c1cn(-c2ccccc2)nc1-c1ccccc1 | 0 | 0 | 18.4µM | 0 | 0 | 0
CCCOC(=O)CSc1nnc(-c2ccccc2)o1 | - | - | - | 0 | - | -
Cc1ccc2c(c1)c1c(c(=O)n(-c3ccccc3C)c(=O)n1Cc1cccc(F)c1)n2C | - | - | - | 0 | - | -
CCCc1ccc(C(=O)NNc2ccccc2F)cc1 | - | ? | ? | 17µM | ? | ?
Cc1nnc(SCc2nc3ccccc3[nH]2)s1 | 0 | 0 | ? | 0 | 0 | 0
COc1cccc2[nH]c3c(N4CCC5(CC4)OCCO5)ncnc3c12 | - | 0 | 0 | ? | 0 | 0
Cc1cnc(NC(=O)c2nn(C)cc2[N+](=O)[O-])s1 | 0 | 0 | 0 | 0 | 0 | 0
COC(=O)c1ccccc1NC(=O)CSc1c2c(nc3ccc(Cl)cc13)CCCC2 | 0 | - | - | 0 | - | -
COc1ccc(Cl)cc1S(=O)(=O)NCc1ccc2c(c1)CCN2C(=O)c1cccc(C)c1 | - | - | - | 0 | - | -
Cc1ccc(-c2cc3nccc(-c4cc([N+](=O)[O-])ccc4O)n3n2)cc1 | 0 | - | - | ? | - | -
CCCc1nnc(NC(=O)Nc2ccccc2Cl)s1 | 16µM | - | - | ? | - | -
Cc1ccc(OCCCCn2ccnc2C)c(C)c1 | 0 | 0 | 12µM | 0 | 0 | 0
Cc1cc(C(=O)Nc2ccc(C)c(C)c2)n(-c2ccccc2)n1 | - | 0 | ? | 0 | 0 | 0
COc1ccccc1NCC(=O)N/N=C/C=C/c1ccccc1 | 0 | 0 | 0 | 26.9µM | 0 | 0
Cc1ccc(C)c(Cn2nnc3c(=O)[nH]c(C4CCN(S(=O)(=O)c5ccc(S(=O)(=O)NC6CC6)cc5)CC4)nc32)c1 | - | 0 | 16µM | 0 | 0 | 0
Cc1cccc(NC(=O)c2cccc(N3C(=O)CCC3=O)c2)c1 | - | 0 | 0 | 0 | 0 | 0
O=C(NC1CCCC1)c1cc(-c2ccccc2O)on1 | - | 0 | ? | 4.8µM | 0 | 15µM
Cn1c(NC(=O)c2ccc(F)cc2)nc2ccccc21 | - | 3.98µM | ? | 3.01µM | 3.55µM | ?
COc1ccccc1C(=O)NCCC(=O)NCC(c1ccccc1)N(C)C (stereo not given) | - | 0 | 0 | 13µM | 0 | 0
CN(C)c1ccc(N=C/C=C2\N(C)c3ccccc3C2(C)C)cc1 | 0 | 0 | ? | 15µM | 0 | 0
Cc1ccc(Cl)cc1NC(=O)CC1Sc2ccccc2NC1=O (stereo not given) | 0 | - | - | 0 | - | -
SMILES | SMN2 splice up | Rab9 prom act | ELG1 repair inh | FLuc modulator | NPC1 prom act | ELG1 genotox
CC(C)c1ccc2nc3sc(C(=O)N4CCc5ccccc5C4)c(N)c3cc2c1 | 0 | 0 | ? | 16.9µM | 0 | 0
Cc1coc2cc3oc(=O)c(CC(=O)NCc4ccccc4)c(C)c3cc12 | 0 | - | - | 0 | - | -
Cc1ccc(NC(=O)C2CCCN(S(=O)(=O)c3c(C)n[nH]c3C)C2)c(C)c1 (stereo not given) | 0 | - | - | 0 | - | -
CC1(C)CC(=NNC(=O)c2n[nH]c3c2CCC3)CC(C)(C)N1 | - | 0 | 0 | 0 | 0 | 0
CC(=C/c1ccco1)/C=N/NC(=O)CSc1nnc(SCc2ccc(C)cc2)s1 | 0 | 0 | ? | 2.69µM | 0 | 0
Cc1ccc(CN2CCN(C3CCN(S(=O)(=O)N(C)C)CC3)C(=O)C2=O)cc1 | - | - | - | 0 | - | -
COc1cccc(CN(C(=O)c2oc3cc(C)ccc3c2C)C2CCS(=O)(=O)C2)c1 (stereo not given) | 0 | - | - | 0 | - | -
COC(=O)[C@H](COC(C)(C)C)NC(=O)O[C@@H]1C(=O)c2cc(Br)ccc2O[C@H]1c1cccc(OC)c1 | 0 | - | - | - | - | -
O=C(NNC(=O)C1CC2CCC1C2)c1sc2ccccc2c1Cl (stereo not given) | 22µM | ? | ? | 24µM | ? | 0
COc1ccccc1-c1ccc(SCc2ccccc2)nn1 | 0 | ? | ? | 13.5µM | 0 | 0
COc1ccc(-c2csc(NC(=O)c3ccccc3OC)c2C(=O)O)cc1OC | - | 0 | 0 | 0 | 0 | 0
CCCCCn1c(C(C)NC(=O)c2ccccc2)nc2ccccc21 (stereo not given) | 0 | - | - | 0 | - | -
Cc1cccc(C(=O)N2CCc3cc(CNC(=O)c4ccc(Br)o4)ccc32)c1 | - | - | - | 0 | - | -
O=C(NCc1ccc(-c2nc3ccccc3s2)cc1)c1ccc(Br)o1 | 0[1.84 µM] | 0 | ? | 10.7µM | 0 | ?
COc1cc(-c2nc(-c3ccccc3)c(-c3cc([N+](=O)[O-])ccc3C)[nH]2)cc(OC)c1OC | 0 | 0 | 7.3µM | 0 | 0 | 0
CCOC(=O)C1(Cc2cccc(Cl)c2)CCCN(C(=O)c2cccnc2)C1 (stereo not given) | - | 0 | 0 | 0 | 0 | 0
CC(C)(C)c1ccc(C(=O)N2CCN(CCNC(=O)C(=O)NCc3ccc(Cl)cc3)CC2)cc1 | - | 0 | 12µM | 0 | 0 | 0
CCCC(=O)Nc1cnc(NC(=O)c2cccc(F)c2)cc1C | 2µM | 0.63µM | ? | 9.5µM | 0.45µM | 0.46µM
